# Data taken from ChEMBL document CHEMBL3988442, “University of Dundee, Small-Polar-MMV Screening Library” (2021).
# The whole screen tested about 66,000 compounds, of which about 960 (1.5%) showed an effect of 50% or more. The sample as a whole holds a higher share of strong results than the screen did.
# Tested on: Trypanosoma brucei
# Assay: Trypanosoma brucei 72 hour study
# Type: functional, organism-based
# Set-up: scale not given: in the data most compounds retested in dose-response had high values
compound,measurement,setting,value
CC(C)OCCCN(Cc1ccncc1)Cc1cccc(F)c1F.Cl,Percent Effect,"30.3 µM, […]",-30.88%
N#Cc1ccc(S(=O)(=O)NC(=O)c2csc(-c3ccco3)n2)cc1,Percent Effect,"30.3 µM, […]",2.361%
CCc1ccc(CN2C[C@@H](C)C3(CCN(CC(=O)N(C)C)C3=O)C2)o1.O=C(O)C(F)(F)F (some centres undefined),Percent Effect,"30.3 µM, […]",4.737%
CC(=O)N1N=C(c2cccs2)OC1C(=O)NCc1ccc(C)o1 (centres undefined),Percent Effect,"30.3 µM, […]",9.707%
same,Percent Effect,"10 mM, 10 mM as filed; unlikely as a test dose",-41.55%
COc1ccc(CCC(=O)NCCN2CCC(c3cccs3)CC2)cc1,Percent Effect,"30 µM, 30.03 µM",100%
O=C(NCCc1ccccc1)NCCN1CCC(c2cccs2)CC1,Percent Effect,"30 µM, 30.03 µM",47.79%
CC(=O)NCCN1CCC(c2cccs2)CC1,Percent Effect,"30 µM, 30.03 µM",-43.56%
CC1CCCN(Cc2ccnc(-c3cccnc3)n2)C1.O=C(O)CC(O)(CC(=O)O)C(=O)O (centres undefined),Percent Effect,"30.3 µM, […]",9.831%
O=C(CCCNC(=O)C1CC1)Nc1cnn(-c2ccccc2Cl)c1,Percent Effect,"30 µM, 30.03 µM",60.12%
O=C(CCN1C(=O)CCC1=O)Nc1cnn(-c2ccccc2Cl)c1,Percent Effect,"30 µM, 30.03 µM",-41.29%
CS(=O)(=O)NCCC(=O)Nc1cnn(-c2ccccc2Cl)c1,Percent Effect,"30.3 µM, […]",-13.82%
O=C(O)C(F)(F)F.O=C(O)C(F)(F)F.O=c1ccc2c(n1Cc1ccncc1)CCN(Cc1ccoc1)CC2,Percent Effect,"30 µM, 30.03 µM",-36.06%
Cl.c1nc(CCC2CCCCN2)cc(N2CCCC2)n1 (centres undefined),Percent Effect,"30.3 µM, […]",-10.52%
CC(C)N1CCC(N2CCC(C(=O)N(C)C)CC2)CC1.O=C(O)C(F)(F)F.O=C(O)C(F)(F)F,Percent Effect,"30.3 µM, […]",-22.06%
COC(=O)C1CCN(C(=O)c2cc(Br)ccc2-n2cnnn2)CC1,Percent Effect,"30 µM, 30.03 µM",-52.11%
NC(=O)N1CCCC(C(=O)N2CCN(c3nsc4ccccc34)CC2)C1 (centres undefined),Percent Effect,"30.3 µM, […]",39.11%
CC(C)N1CCCC(C(=O)N2CCN(c3nsc4ccccc34)CC2)C1 (centres undefined),Percent Effect,"30.3 µM, […]",50.26%
CCN1CC(C(=O)N2CCN(c3nsc4ccccc34)CC2)CCC1=O (centres undefined),Percent Effect,"30.3 µM, […]",18.26%
CN(C)C(=O)c1cnc2n1CCN(Cc1cccnc1)C2.O=C(O)C(F)(F)F.O=C(O)C(F)(F)F,Percent Effect,"30.3 µM, […]",-389.6%
O=C(O)C(F)(F)F.O=C(O)C(F)(F)F.O=C(O)C(F)(F)F.c1ccc(CN2CCc3c(COCC4CC4)cncc3C2)nc1,Percent Effect,"30.3 µM, […]",-75.06%
CN1C[C@@H](N)C[C@H]1C(=O)N1CCC(CCCc2ccccc2)CC1,Percent Effect,"30 µM, 30.03 µM",-31.74%
OC1(CN2CCCCC2)CCN(c2ccc(C(F)(F)F)cn2)C1 (centres undefined),Percent Effect,"30.3 µM, […]",3.051%
N#CC1=C(N)Nn2c(nnc2-c2ccccc2F)S1,Percent Effect,"30 µM, 30.03 µM",-51.04%
CCn1cc(CNc2ccc(F)c(N3CCCS3(=O)=O)c2)cn1,Percent Effect,"30 µM, 30.03 µM",-16.14%
CCn1cc(CNc2ccc(Br)c(OC)c2)cn1,Percent Effect,"30 µM, 30.03 µM",-16.49%
CCn1cc(CNc2ccc3nccnc3c2)cn1,Percent Effect,"30 µM, 30.03 µM",99.73%
Nc1nccc(N2CCC(c3cc(Cc4ccccc4)n[nH]3)CC2)n1,Percent Effect,"30.3 µM, […]",36.98%
Nc1cc(N2CCC(c3cc(Cc4ccccc4)n[nH]3)CC2)ccn1,Percent Effect,"30.3 µM, […]",99.46%
Nc1nc(O)cc(N2CCC(c3cc(Cc4ccccc4)n[nH]3)CC2)n1,Percent Effect,"30.3 µM, […]",-102.6%
COc1ccc(C(=O)NCC(c2cccn2C)N2CCCC2)cc1OC (centres undefined),Percent Effect,"30.3 µM, […]",-9.189%
COc1cccc(OC)c1C(=O)NCC(c1cccn1C)N1CCCC1 (centres undefined),Percent Effect,"30.3 µM, […]",99.38%
COc1cccc(C(=O)NCC(c2cccn2C)N2CCCC2)c1OC (centres undefined),Percent Effect,"30.3 µM, […]",-16.52%
CO[C@@H]1CCN(C(=O)Cc2ccsc2)[C@H]1Cc1cccnc1.O=C(O)C(F)(F)F,Percent Effect,"30.3 µM, […]",-12.88%
Cc1cccc(COC[C@H]2CC[C@H]3[C@H](CCN3C(=O)CC3CC3)O2)n1.O=C(O)C(F)(F)F,Percent Effect,"30 µM, 30.03 µM",22.76%
CCOc1ccc(CN[C@@H]2COC[C@H]2c2ccc(F)cc2)cc1.O=C(O)CC(O)(CC(=O)O)C(=O)O,Percent Effect,"30.3 µM, […]",-47.65%
COCCN1C[C@H]2CC[C@@H]1CN(C(=O)CCn1cc(Cl)cn1)C2,Percent Effect,"30.3 µM, […]",4.772%
Cc1nc2c(c(NCc3nc4ccccc4s3)n1)CCNCC2,Percent Effect,"30.3 µM, […]",53.81%
Cc1nc(CNc2nc(-c3ccco3)nc3c2CCNCC3)n[nH]1,Percent Effect,"30 µM, 30.03 µM",14.93%
Cc1nc2c(c(NCc3ccc(-c4ccccn4)s3)n1)CCNCC2,Percent Effect,"30.3 µM, […]",42.43%
Cc1nc2c(c(NCC(O)c3ccccc3Cl)n1)CCNCC2 (centres undefined),Percent Effect,"30 µM, 30.03 µM",-31.73%
Cc1nc2c(c(NCc3cc4ccccc4s3)n1)CCNCC2,Percent Effect,"30.3 µM, […]",99.88%
Cc1nc2c(c(NCC3Cc4ccccc4CN3C)n1)CCNCC2 (centres undefined),Percent Effect,"30.3 µM, […]",15.13%
CC(C)CN1CCO[C@H]2CCN(c3cnccn3)CC[C@@H]21.O=C(O)C(F)(F)F,Percent Effect,"30.3 µM, […]",-43.11%
CCCS(=O)(=O)N1C[C@H]2C[C@H](C(=O)N3CCCC3)[C@@H](C1)O2,Percent Effect,"30.3 µM, […]",-3.417%
Cc1occc1C(=O)N1C[C@@H]2OCCN(C(C)C)[C@@H]2C1.O=C(O)C(F)(F)F,Percent Effect,"30 µM, 30.03 µM",5.268%
CS(=O)(=O)N1CCN(CC(O)COc2ccc(Cl)cc2)CC1 (centres undefined),Percent Effect,10 µM,-47.15%
Cc1csc(CN2CCC[C@]3(C[C@@H](OCC4CC4)CO3)C2)n1.O=C(O)C(F)(F)F,Percent Effect,"30 µM, 30.03 µM",-17.53%
Cc1cc(F)ccc1CN1CCC(O)(CN2CCCCC2)C1 (centres undefined),Percent Effect,"30 µM, 30.03 µM",-52.45%
Cc1cc(F)ccc1CN1CCCC(O)(CN2CCCC2)C1 (centres undefined),Percent Effect,"30.3 µM, […]",54.93%
OC1(CN2CCCC2)CCCN(Cc2ccc(F)cc2Cl)C1 (centres undefined),Percent Effect,"30 µM, 30.03 µM",-4.937%
CN(C)CCN(Cc1ccccn1)Cc1ccnn1C1CCCCO1.O=C(O)CC(O)(CC(=O)O)C(=O)O (centres undefined),Percent Effect,"30.3 µM, […]",-14.13%
Cn1nnc2c1C(COCC1CC1)CN(Cc1ccoc1)C2.O=C(O)C(F)(F)F (centres undefined),Percent Effect,"30 µM, 30.03 µM",5.795%
Cc1ccnc(N2Cc3cnn(Cc4ccc(F)cc4)c3C2)n1,Percent Effect,"30 µM, 30.03 µM",-9.847%
CCNc1ccnc(N2Cc3cnn(Cc4ccc(F)cc4)c3C2)n1,Percent Effect,"30 µM, 30.03 µM",57.35%
CNc1cc(C)nc(N2Cc3cnn(Cc4ccc(F)cc4)c3C2)n1,Percent Effect,"30 µM, 30.03 µM",98.86%
Cc1nc(N2Cc3cnn(Cc4ccc(F)cc4)c3C2)no1,Percent Effect,"30 µM, 30.03 µM",12.66%
Cc1cc(C)nc(N2Cc3cnn(Cc4ccc(F)cc4)c3C2)n1,Percent Effect,"30 µM, 30.03 µM",3.465%
Fc1ccc(Cn2ncc3c2CN(c2ncccn2)C3)cc1,Percent Effect,"30 µM, 30.03 µM",2.324%
CC(C)c1nn(C)c(Cl)c1CNCc1ccc(N(C)C)nc1.Cl,Percent Effect,"30.3 µM, […]",12.78%
CC(C)CN1CCC2(CCN(Cc3ccc(F)cc3)CC2)C1=O.O=C(O)C(F)(F)F,Percent Effect,"30.3 µM, […]",15.86%
Cc1cccc(CN2CCCC2c2cccc(Nc3nccs3)n2)c1 (centres undefined),Percent Effect,"30.3 µM, […]",33.44%
Cc1cccc(CN2CCCC2c2cccc(CCC(=O)O)n2)c1 (centres undefined),Percent Effect,"30.3 µM, […]",-27.55%
Cc1cccc(CN2CCCCC2c2n[nH]cc2-c2cc(C)no2)c1.Cl (centres undefined),Percent Effect,"30.3 µM, […]",54.66%
Cc1nccc(C2CCCCN2Cc2cccc(F)c2)n1 (centres undefined),Percent Effect,"30.3 µM, […]",-5.435%
Cc1cc(C2CCCN2Cc2cc(-c3ccco3)on2)on1 (centres undefined),Percent Effect,"30 µM, 30.03 µM",-36.29%
Cc1nc(C2CN(Cc3ccccc3C)CCO2)no1 (centres undefined),Percent Effect,"30.3 µM, […]",-23.18%
CN(CC1(O)CCCN(c2ccccn2)C1)C(=O)CCc1cccs1 (centres undefined),Percent Effect,"30.3 µM, […]",19.98%
Cc1ccc(CN(CCCN2CCOCC2)Cc2cnn(C)c2)o1.O=C(O)CC(O)(CC(=O)O)C(=O)O,Percent Effect,"30.3 µM, […]",-8.498%
O=C(Nc1cccnc1)[C@H]1C[C@@H]2CN(Cc3ccc(F)cc3)C[C@H]1O2,Percent Effect,"30.3 µM, […]",-89.84%
CN(C)c1ncc(-c2ccc(F)cc2)c(C2CNCCO2)n1.Cl (centres undefined),Percent Effect,"30.3 µM, […]",29.73%
Fc1cccc(N2CCCC3(CN(Cc4nccs4)CCO3)C2)c1.O=C(O)C(F)(F)F.O=C(O)C(F)(F)F (centres undefined),Percent Effect,"30.3 µM, […]",9.59%
COc1ccc(C)cc1NC(=O)Nc1cnc(N2CCCC2)nc1,Percent Effect,"30 µM, 30.03 µM",-9.808%
CC1=N[C@@]2(CC[C@@H]3CN(Cc4ccccc4)C[C@@H]32)C(=O)N1CC1CC1.O=C(O)C(F)(F)F,Percent Effect,"30.3 µM, […]",-40.35%
Br.O=C(CN(C1=NCCCC1)c1ccccc1)c1ccccc1,Percent Effect,"30 µM, 30.03 µM",-30.63%
Cc1csc2c(N3CCNC(C(=O)Nc4ccc(F)cc4)C3)ncnc12 (centres undefined),Percent Effect,"30 µM, 30.03 µM",72.13%
O=C(c1ccc[nH]1)N1CCn2cc(Cn3cncn3)nc2C1,Percent Effect,"30 µM, 30.03 µM",-19.87%
Cc1cc(N(C)CCN(C)C)n2nc(C)cc2n1,Percent Effect,"30 µM, 30.03 µM",-1.745%
Cc1noc([C@]23COC[C@H]2CN(C(=O)COC2CCCC2)C3)n1,Percent Effect,"30.3 µM, […]",-59.73%
CN(Cc1cccnc1)[C@@H]1CN(C(=O)NC2CC2)[C@@H]2CCCO[C@H]12.O=C(O)C(F)(F)F.O=C(O)C(F)(F)F,Percent Effect,"30.3 µM, […]",-11.25%
FC(F)(F)c1cccc(OC2CCN(Cc3ncc[nH]3)CC2)c1,Percent Effect,"30 µM, 30.03 µM",-13.87%
CCC(=O)Nc1ccc2c(ccn2CCOC)c1,Percent Effect,"30 µM, 30.03 µM",30.95%
CN1CCC2(CC1)CN(C(=O)c1cnccn1)Cc1ccccc12.O=C(O)C(F)(F)F,Percent Effect,"30 µM, 30.03 µM",-7.96%
O[C@@H]1CN(c2cnc3ccccc3n2)CC[C@H]1c1ccc2c(c1)OCO2,Percent Effect,"30 µM, 30.03 µM",-17.33%
O=C(C[C@@H]1COC[C@H]2CN(C(=O)c3ccccn3)C[C@@H]12)N1CCCC1.O=C(O)C(F)(F)F,Percent Effect,"30 µM, 30.03 µM",-14.99%
COc1ccc(CN2CCn3c(CO)nnc3C2)cc1CN1CCCC1.O=C(O)CC(O)(CC(=O)O)C(=O)O,Percent Effect,"30.3 µM, […]",-29.63%
CC1=C[C@@H](CN2CCCC2)[C@H](C(C)C)C[C@H]1Cc1nnc(C)o1,Percent Effect,"30 µM, 30.03 µM",17.59%
CN1CC2(CCN(Cc3cccnc3)CC2)c2cccc(F)c21.Cl,Percent Effect,"30.3 µM, […]",100.8%
CCc1cc(N2C[C@H](C3CC3)[C@@H](N)C2)nc(N2CCOCC2)n1,Percent Effect,"30 µM, 30.03 µM",-22.85%
CCS(=O)(=O)c1ccccc1N1CCC(NC(=O)NC2CCCC2)CC1,Percent Effect,"30 µM, 30.03 µM",7.94%
Cc1ccc(C)c(NC(=O)c2cc(S(=O)(=O)N3CCSCC3)c[nH]2)c1,Percent Effect,"30 µM, 30.03 µM",69.72%
Cc1occc1C(=O)NCC(=O)N(C)CCCOc1ccc(F)cc1,Percent Effect,"30 µM, 30.03 µM",95.62%
Cn1cnnc1S(=O)(=O)C1CCN(S(=O)(=O)c2ccccc2F)CC1,Percent Effect,"30 µM, 30.03 µM",-32%
Cc1nc(N)nc(C)c1CC(=O)NCc1ccc2nonc2c1,Percent Effect,"30 µM, 30.03 µM",-40.59%
